The campaign covered roughly 360,000 compounds. About 6,000 (1.7%) were called active. Not shown: some 8% with an inconclusive outcome. What follows is part of a selection rich in actives, with near analogues and random picks from the rest. Entries that show only a call come without a potency. A number with no mark means an inactive call. The call rests on the fitted dose curve; in most records, active means well fitted cell-killing curve with a large enough effect; inconclusive means small, poorly fitted or top-dose-only effect, or effect the other way; inactive means flat fitted curve, though single readings scatter.
Potency means the concentration at half of the fitted maximal effect.

The experiment in a line: qHTS for induction of synthetic lethality in tumor cells producing 2HG: qHTS for the HT-1080-NT fibrosarcoma cell line. Further: nearly all actives have a fitted effect of over 55% in size. The note with it: HT-1080-NT fibrosarcoma viability, CellTiter-Glo ATP luminescence, 48 h; series mostly up to 46.1 µM. The text has this:
Unbiased genomic sequencing for 22 glioma genomes found recurrent mutation of IDH1 on chromosome 2q33, a gene encoding the cytosolic isoform of IDH1 associated with the tricarboxylic acid cycle (TCA) that catalyzes the oxidative decarboxylation of isocitrate, yielding alpha-ketoglutarate and CO2 via NADP+ to NADPH conversion. Subsequent studies confirmed the recurrent IDH mutations in up to 70% of secondary gliomas and in 10% of AML cases. In addition, the somatic mutation of cancer-associated IDH1 is a point mutation resulting in various amino-acid substituents at Arginine132 (IDH1 R132), a key residue found in the enzyme's active site that when mutated, results in the loss-of-function in metabolizing isocitrate but confers a gain-of-function to produce the oncometabolite 2-hydroxyglutarate (2HG). This in effect defines IDH1 as an oncogene and provides an extraordinary opportunity to discover chemical probes against mutant IDH1 that may translate into much needed new therapies for glioma and AML patients.
This assay aims to perform a synthetic lethal screen for chemical probes specific for 2HG-producing tumor cells using matched paired cell lines (1) HT-1080-NT fibrosarcoma cell line that overproduces 2HG and (2) HT-1080-IDH1KD cell line which has IDH1 expression knocked-down. Desirable compounds are toxic to the NT fibrosarcoma cells but not to the IDH1KD cell line. The data in this AID corresponds to the results of the qHTS against the HT-1080-NT fibrosarcoma cell line.
[1] Dang L, Jin S, Su SM. IDH mutations in glioma and acute myeloid leukemia. Trends of Mol Med. 2010; 16(9): 387-97.
[2] Dang L et al. Cancer-associated IDH1 mutations produce 2-hydroxyglutarate. Nature. 2010; 465(7300):966.
NIH Molecular Libraries Probe Production Centers Network [MLPCN]
NIH Chemical Genomics Center [NCGC]
Assay Submitter (PI): Lenny Dang Ph.D., Agios Pharmaceuticals
Suspensions of trypsinized HT-1080-NT cells were dispensed into white, tissue culture-treated, solid 1536-well plates at 5uL/well (750 cells/well final concentration) in RPMI medium supplemented with 5% FBS. Plates were incubated at 37 degrees C for 2 hours, after which 23 nL of compounds or DMSO were delivered to each well using a pin tool. Plates were then incubated at 37 degrees C for an additional 48 hours. CellTiter-Glo viability reagent (Promega) was dispensed into wells (2.5uL/well) and incubated at room temperature for 10 minutes. The plates were measured on a PerkinElmer ViewLux plate reader for luminescent signal (clear filter, 1 sec exp). DMSO-treated control wells and media-only (no cells) control wells were used to normalize %Activity of identified toxic compounds; DMSO-treated wells corresponded to 0%Activity (100% viability), while media-only controls were used to normalize 100%Activity (0% viability).
Concentration-response curves were fitted to the signals arising from the resulting luminescence. The concentration-effect curves were then classified based on curve quality (r2), response magnitude and degree of measured activity, and compounds were subsequently categorized based on their curve class.
Turning to `O=C(O)C1=C(C(=O)O)C2CCC1C2`, the Potency result is “inactive”.

Turning to `CCNC(=O)C1(C)CCCN(C(=O)c2ccc3ccccc3n2)C1` (configuration not stated), the Potency result is “inactive”. Regarding `c1ccc2c(c1)nnn2-c1ccncc1`, the Potency result is “inactive”. As for `CCCNC(=O)C1(C)CCN1C(=O)Cc1ccc(-c2ccccc2)cc1` (configuration not stated), the entry is “inactive”; as for `N#Cc1cccc(NC(=O)COC(=O)c2ccccc2C(=O)c2ccc(Cl)c([N+](=O)[O-])c2)c1`, 7.31 µM (active); as for `COC(=O)C[C@@H]1C=C[C@@H](NS(=O)(=O)c2cccc(OC)c2)[C@@H](CO)O1`, “inactive”.

Regarding `O=C(OCc1cn([C@@H]2C[C@H](c3ccc(Cl)cc3)N(Cc3cccs3)C[C@H]2O)nn1)c1ccccc1`, the Potency entry was “inactive”.

For `NS(=O)(=O)c1ccc(CNC(=O)c2cc(S(=O)(=O)N3CCOCC3)ccc2N2CCCC2)cc1`, the Potency result was “inactive”. In the case of `CC(=O)Nc1cc(-c2cccc(CO)c2)cn2c(-c3cccc(C(F)(F)F)c3)cnc12` it was “inactive”; in that of `CCN1CCN(CC(=O)Nc2sc3c(c2C#N)CCC3)CC1`, “inactive”; in that of `CCC(C(=O)OCC(=O)Nc1ccc(C(=O)Nc2ccc(OC)cc2)cc1)c1ccccc1` (configuration not stated), 18.4 µM (active).

`Cc1cc(C)c2nc(N(CCN(C)C)C(=O)/C=C/c3cccs3)sc2c1`: the Potency result is “inactive”. In the case of `Oc1ccc(/C=N/N(Cc2ccccc2)c2ccccc2)cc1` it was 20.6 µM (active); in that of `Cc1ccc([C@H]2N[C@]3(CCCN(Cc4ccccc4)C3=O)[C@H]3C(=O)N(Cc4ccccc4)C(=O)[C@@H]23)cc1`, “inactive”. As for `O=C(CCCN1C(=O)C(c2ccccc2)Oc2cccnc21)Nc1ccccc1Br` (configuration not stated), the entry is “inactive”; as for `CC1(C(=O)NS(=O)(=O)c2ccc(Cl)cc2)CCN1C(=O)CC1CCCC1` (configuration not stated), “inactive”; as for `COc1ccccc1-n1nnnc1S(=O)(=O)Cc1ccc(Cl)cc1`, 20.6 µM (active). For `Cc1cccc(C(=O)C(O)(c2ccccc2)C2CCCCC2=O)c1` (configuration not stated), the Potency result is “inactive”. As for `CC(C)(O)C1=C[N+](=O)CC=C1`, the entry is “inactive”. As for `COc1nc(N=C(N)N)nc2c(C)cccc12`, the Potency entry was “inactive”. With `COc1ccccc1CNC(=O)c1cc(-c2cc(F)ccc2OC)n[nH]1`, the Potency entry was “inactive”. In the case of `O=C(O)c1ccc(NC(=O)c2cn(-c3ccccc3)nc2-c2ccc(Cl)cc2)cc1` it was 9.2 µM (active); in that of `Cc1cccc(NS(=O)(=O)c2ccc(C)c(C(N)=O)c2)c1`, “inactive”; in that of `O=S1(=O)CC(N2CCN(Cc3ccccc3F)CC2)CN1Cc1cn(Cc2cccc(C(F)(F)F)c2)nn1` (configuration not stated), “inactive”. As for `COc1ccc(COC[C@H](CC(C)C)N2CCN(C(=O)c3cccc(C(F)(F)F)c3)CCC2=O)cc1`, the entry is “inactive”; as for `CCCC(=O)Nc1nc2ccc(NC(=O)c3c(F)c(F)c(OC)c(F)c3F)cc2s1`, 1.03 µM (active); as for `COc1ccc(C(O)c2nc(-c3ccc(OC)nc3)cs2)cc1` (configuration not stated), “inactive”. For the compound `Cc1ccc(Cc2c(-c3ccco3)nc3ccc(Cl)cn23)cc1`, the Potency was 23.1 µM (active).

For the compound `O=c1[nH][nH]c2c1[C@H](c1ccc(Cl)cc1)O[C@H](CCc1ccccc1)C2`, the Potency result was “inactive”. In the case of `O=C1c2ccccc2C(=O)N1CCC#Cc1ccc2cc(C3(O)CCCCC3)oc(=O)c2c1` it was “inactive”. In the case of `COc1cc2nc(Cl)nc(NC3CC3)c2cc1OC`, the Potency entry is “inactive”.

For the compound `CN(C)CCNC(=O)Nc1cccc(Cl)c1Cl`, the Potency entry is “inactive”. In the case of `CN1C(CC(=O)Nc2ccc(Br)cc2)c2ccccc2CC1(C)C` (configuration not stated) it was 18.4 µM (active).

Regarding `OC(c1ccccc1)c1nc(/C=C/c2ccc(C(F)(F)F)cc2)cs1` (configuration not stated), the Potency result is “inactive”. Take `COc1ccc(C(=O)Nc2ccccc2C(=O)N/N=C/c2ccc(O)c(OC)c2)cc1`: the Potency is 5.8 µM (active).

As for `Cc1cc(NC(=O)CSc2nnc(-c3ccco3)n2N)no1`, the Potency result is “inactive”.

Turning to `CN1CCN(CCCNC(=O)c2ccc(/C=C3\Oc4ccccc4N(Cc4ccc(Cl)cc4)C3=O)cc2)CC1`, the Potency result is “inactive”.

Consider `Cc1ccc(Cc2c(-c3ccc(C)cc3)nc3c4ccccc4ccn23)cc1`, for which the Potency result is “inactive”. As for `O=C(CSc1nc2cccc(F)c2c(=O)n1-c1ccccc1)Nc1ccc2c(c1)CCC2`, the entry is “inactive”; as for `CCN(CC)CCn1c2ccc(Cl)cc2c2nc(C)sc21`, 28.2 µM (active); as for `COC(=O)[C@]12CCCCC=C1N(Cc1ccc3c(c1)OCO3)C(=O)[C@H](CC(=O)N1CCOCC1)C2`, “inactive”. As for `Cc1ccc(S(=O)(=O)N2[C@@H](Cc3ccccc3)CO[C@H]2CC(=O)OCc2ccccc2)cc1`, the entry is “inactive”.

Turning to `CN(C)C(CNC(=O)c1cc2ccccc2o1)c1ccccc1` (configuration not stated), the Potency entry is “inactive”. As for `COc1ccc(C(=O)NC2CC(C)(C)NC(C)(C)C2)cc1OC`, the entry is “inactive”; as for `Cc1cc(OCc2ccc(C(=O)Nc3ccc(C(=O)O)cc3)o2)ccc1Cl`, 11.6 µM (active).

As for `CSc1nc2ccc(NC(=O)c3c(F)cccc3F)cc2s1`, the Potency entry is “inactive”. As for `CC(C)c1cc(C(=O)N(C)C2CCCN(Cc3ccccc3F)C2)n(C)n1` (configuration not stated), the entry is “inactive”; as for `C=C(C)COc1ccc(-c2ncncc2-c2ccc(OC)cc2)c(O)c1`, “inactive”; as for `COc1ccc(S(=O)(=O)N(C)C)cc1NC(=O)COC(=O)c1n[nH]c2ccccc12`, “inactive”. As for `Cc1oc2c(F)c(F)c(F)c(F)c2c1S(=O)(=O)Nc1cccc(C(F)(F)F)c1`, the figure is 3.26 µM (active); as for `CCCCN1C(=O)C(CC(=O)NC(c2ccccc2)c2ccccc2)CC(C(=O)N2CCOCC2)=C1C` (configuration not stated), “inactive”; as for `CCOC(=O)c1cc(NC(=O)c2cccnc2)ccn1`, “inactive”.
